{"source": "PubChem BioAssay AID588591", "about": "(National Center for Advancing Translational Sciences (NCATS), 2011)", "note": "Screen size: about 390,000 compounds; about 4,700 (1.2%) were called active. Inconclusive results (about 4%) are left out. Calls follow the shape of the dose curve; as a rule, active = well fitted inhibition curve with a large enough effect; inconclusive = small, poorly fitted or top-dose-only effect, or another doubt; inactive = no such curve, though single readings can be large or run the other way. Shown is part of a subset that was picked to be rich in actives. Entries that show only a call come without a potency. Potency is read from the fitted curve at half-maximal effect."}
{"molecular_target": "DNA polymerase eta (Homo sapiens) (UniProt Q9Y253)", "sequence (Q9Y253 whole entry, looked up)": "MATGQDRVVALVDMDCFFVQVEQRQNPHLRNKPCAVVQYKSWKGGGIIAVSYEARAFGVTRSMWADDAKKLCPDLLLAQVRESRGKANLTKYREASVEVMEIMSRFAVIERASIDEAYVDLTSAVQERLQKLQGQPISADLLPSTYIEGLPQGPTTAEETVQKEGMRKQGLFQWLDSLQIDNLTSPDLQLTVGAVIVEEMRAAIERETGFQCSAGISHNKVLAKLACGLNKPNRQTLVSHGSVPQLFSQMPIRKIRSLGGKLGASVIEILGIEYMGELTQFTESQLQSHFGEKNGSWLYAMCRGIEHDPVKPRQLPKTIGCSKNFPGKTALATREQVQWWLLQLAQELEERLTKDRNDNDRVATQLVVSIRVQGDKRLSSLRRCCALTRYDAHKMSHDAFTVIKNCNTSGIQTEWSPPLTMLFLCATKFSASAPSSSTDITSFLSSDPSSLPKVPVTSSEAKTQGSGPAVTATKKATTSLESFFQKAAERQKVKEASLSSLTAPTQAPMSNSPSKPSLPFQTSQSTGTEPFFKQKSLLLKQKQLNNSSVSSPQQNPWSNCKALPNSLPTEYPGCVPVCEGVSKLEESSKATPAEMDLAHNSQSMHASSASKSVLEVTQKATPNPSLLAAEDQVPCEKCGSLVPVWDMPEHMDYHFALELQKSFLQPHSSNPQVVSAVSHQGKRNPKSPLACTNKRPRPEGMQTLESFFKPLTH", "test": "qHTS for Inhibitors of Polymerase Eta", "conditions": "recombinant Pol eta, fluorescent DNA replication assay; series mostly up to 114 µM", "method_in_brief": "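Pol eta at 10 nM preincubated with compounds 15 min at room temperature; reaction started with fluorescent substrate (50 nM final) and read kinetically at 0 and 10 min.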"}
{"smiles": "COc1ccccc1N1CC(C(=O)Nc2nnc(SCC(=O)NC(C)C)s2)CC1=O", "note": "(stereo not drawn)", "Potency": "inactive"}
{"smiles": "COc1ccc(Cn2c(C(=O)O)c(CNCc3cccc(OC)c3)c3ccc(C)cc32)cc1", "Potency": "inactive"}
{"smiles": "CC(C)CN(CC(C)C)C(=O)CN1c2cccc3cccc(c23)S1(=O)=O", "Potency": "inactive"}
{"smiles": "COc1cccc(/C=N/Nc2ccc(S(=O)(=O)Nc3ccccc3C(=O)O)cc2[N+](=O)[O-])c1O", "Potency": "17.8 µM (active)"}
{"smiles": "COc1ccc(N2CCN(c3nc(-c4ccccc4F)nc4ccccc34)CC2)cc1", "Potency": "inactive"}
{"smiles": "C#CCOCCOCCOCCNc1nc(N2CCN(C(=O)C([C@@H](C)CC)n3cc(C(N)COC(=O)C(F)(F)F)nn3)CC2)nc(N2CCN(C(=O)[C@H](CCCCN)n3cc(C(N)CC(C)C)nn3)CC2)n1", "note": "(stereo partly drawn)", "Potency": "inactive"}
{"smiles": "CC(=O)c1ccc(N2CCN(C3C(=O)c4ccccc4N3C(C)=O)CC2)cc1", "note": "(stereo not drawn)", "Potency": "inactive"}
{"smiles": "CCN(CC)CCNc1ncnc2c1cnn2-c1cc(Cl)ccc1C", "Potency": "inactive"}
{"smiles": "COc1cc(CCC(=O)OCC(=O)Nc2cccc(S(N)(=O)=O)c2)cc(OC)c1OC", "Potency": "inactive"}
{"smiles": "CC(C)c1ccc(NS(=O)(=O)c2ccc3[nH]cc(C(=O)NC4CCCC4)c(=O)c3c2)cc1", "Potency": "31.6 µM (active)"}
{"smiles": "O=C(CCc1ccccc1)NCc1ccc2c(c1)CCN2C(=O)c1ccccc1", "Potency": "inactive"}
{"smiles": "Oc1c(Cl)cc(Cl)c(Cl)c1Cc1c(O)c(Cl)cc(Cl)c1Cl", "Potency": "44.7 µM (active)"}
{"smiles": "Cn1c(=O)c2ccccc2n(CC(=O)Nc2ccc3c(c2)OCCO3)c1=O", "Potency": "inactive"}
{"smiles": "Cc1ccc2cc(/C=N/Nc3ccc(C(=O)O)cc3)c(Cl)nc2c1", "Potency": "50.1 µM (active)"}
{"smiles": "CCCc1cc(=O)[nH]c(SCC(=O)Nc2ccc(C(=O)Nc3ccccc3OC)cc2)n1", "Potency": "inactive"}
{"smiles": "COC(=O)c1ccc(Cn2c(SCC(=O)N(C)c3ccccc3)nc3ccccc32)cc1", "Potency": "inactive"}
{"smiles": "CCOc1cc(-c2nnc(SCC(=O)NC3CCCCC3)nc2-c2ccc(OC)c(OCC)c2)ccc1OC", "Potency": "inactive"}
{"smiles": "Cc1ccc(-c2cn3c(n2)sc2cc(C(=O)NCc4cccs4)ccc23)c(C)c1", "Potency": "inactive"}
{"smiles": "N#Cc1c(-c2ccccc2)nc(SCc2cccc(C(F)(F)F)c2)[nH]c1=O", "Potency": "89.1 µM (active)"}
{"smiles": "CCOc1ccccc1C(=O)Nc1ccc2c(c1)N(C)C(=O)c1ccccc1S2", "Potency": "inactive"}
{"smiles": "C#CCOCCOCCOCCNc1nc(N2CCN(C(=O)C([C@@H](C)CC)n3cc(C(N)COC(=O)C(F)(F)F)nn3)CC2)nc(N2CCN(C(=O)[C@H](Cc3ccc(O)cc3)n3cc(C(N)[C@H](C)CC)nn3)CC2)n1", "note": "(stereo partly drawn)", "Potency": "inactive"}
{"smiles": "NS(=O)(=O)c1cc(C(=O)OCC(=O)NNC(=O)c2ccccc2)ccc1Cl", "Potency": "inactive"}
{"smiles": "COC(=O)c1ccccc1NC(=O)C(Cc1ccccc1)N1Cc2ccccc2C1=O", "note": "(stereo not drawn)", "Potency": "inactive"}
{"smiles": "O=C(Nc1ccc(F)cc1)c1cc2c(s1)CCCC2", "Potency": "inactive"}
{"smiles": "O=C(NCC12CC3CC(CC(C3)C1)C2)c1cc2nc(-c3ccccc3)cc(C(F)(F)F)n2n1", "Potency": "inactive"}
{"smiles": "CN(Cc1ccco1)S(=O)(=O)c1nnc(NC(=O)c2ccccc2)s1", "Potency": "inactive"}
{"smiles": "COc1ccccc1C(=O)NC(=O)COC(=O)c1ccco1", "Potency": "inactive"}
{"smiles": "O=C(CC1CCCCC1)NCc1ccco1", "Potency": "inactive"}
{"smiles": "CCSC1=C(C#N)C(=O)n2c1cc1c2CCCC1", "Potency": "12.6 µM (active)"}
{"smiles": "COC(=O)c1ccc(NC(=O)CSc2n[nH]c(-c3ccccc3)n2)cc1", "Potency": "inactive"}
{"smiles": "O=C(CCNC(=O)c1ccc([N+](=O)[O-])cc1)Nc1ccccc1N1CCOCC1", "Potency": "inactive"}
{"smiles": "CCc1ccccc1OCC(=O)Nc1nnc(C2CC2)s1", "Potency": "inactive"}
{"smiles": "CCOc1ccc(N(Cc2ccccc2)C(=O)c2nc(S(C)(=O)=O)ncc2Cl)cc1", "Potency": "inactive"}
{"smiles": "COc1cccc2c1cc1c(=O)n(CC(=O)N3CCN(c4cccc(Cl)c4)CC3)nc(C)n12", "Potency": "inactive"}
{"smiles": "COc1ccc(Cl)cc1S(=O)(=O)Nc1cccc(C(=O)O)c1", "Potency": "inactive"}
{"smiles": "Cc1cc(/C=C2/C(=N)N3C(=NC2=O)SN=C3S(C)(=O)=O)c(C)n1-c1ccccc1", "Potency": "44.7 µM (active)"}
{"smiles": "Cn1c(=O)oc2cc(S(=O)(=O)CCC(=O)NCCc3ccc(Cl)cc3)ccc21", "Potency": "inactive"}
{"smiles": "COc1ccccc1OCC(=O)Nc1nnc2n1CCS2", "Potency": "inactive"}
{"smiles": "O=C(O)c1cccc(N=NN2CCCCCC2)c1", "Potency": "inactive"}
{"smiles": "COc1ccc(Cl)cc1NC(=O)CN(C)Cc1ccc(OC)c(OC)c1", "Potency": "inactive"}
{"smiles": "Cn1nnc2c(N3CCN(c4ccccc4)CC3)ncnc21", "Potency": "inactive"}
{"smiles": "O=C1/C(=C/c2cccs2)SC(=S)N1C1CCS(=O)(=O)C1", "note": "(stereo not drawn)", "Potency": "inactive"}
{"smiles": "CCc1ccc(-n2nc(C)c3c(C)cc(=O)n(CC(=O)Nc4ccc(F)cc4C)c32)cc1", "Potency": "inactive"}
{"smiles": "COc1cccc(CNC(=O)CCC(=O)N2CC3CCCN3c3ccccc32)c1", "note": "(stereo not drawn)", "Potency": "inactive"}
{"smiles": "CCOC(=O)c1c(S(=O)(=O)NCC(=O)Nc2ccc(Cl)c(C(F)(F)F)c2)c(C)n(C)c1C", "Potency": "inactive"}
{"smiles": "Cc1ccc(C)c(N2CCN(CCCNC(=O)Nc3ccc(Cl)cc3)CC2)c1", "Potency": "inactive"}
{"smiles": "COc1ccc(Cl)cc1NC(=O)CSc1nc(=O)[nH]c2c1CCCC2", "Potency": "inactive"}
{"smiles": "COc1cccc2c1C(=O)c1c(O)c3c(c(O)c1C2=O)CC(O)(C(C)=NNC(=O)c1ccc(Cl)c(Cl)c1)CC3OC1CC(N)C(O)C(C)O1", "note": "(stereo not drawn)", "Potency": "12.6 µM (active)"}
{"smiles": "Cc1ccc(Cc2cnc(N)s2)o1", "Potency": "79.4 µM (active)"}
{"smiles": "COc1ccc(CCNc2ncnc3onc(-c4ccc(Cl)cc4)c23)c(OC)c1", "Potency": "inactive"}
{"smiles": "Cc1cc(C(=O)OCC(=O)NCc2ccco2)c(C)n1-c1ccccc1", "Potency": "14.1 µM (active)"}
{"smiles": "CC(=O)OC1=C(C(C)=O)N(Cc2ccccc2)S(=O)(=O)c2ccccc21", "Potency": "inactive"}
{"smiles": "O=C(CCS(=O)(=O)c1ccc2c(c1)NC(=O)CO2)Nc1cccc(C(F)(F)F)c1", "Potency": "inactive"}
{"smiles": "CCn1c2ccccc2c2nnc(N3CCN(c4cc(C)ccc4C)CC3)nc21", "Potency": "inactive"}
{"smiles": "O=C(c1ccco1)N1CCN(C(=O)c2ccc(COc3ccc(F)cc3)o2)CC1", "Potency": "inactive"}
{"smiles": "CC(C)c1ccc(Nc2nnc(SCC(=O)c3nnc(-c4ccccc4)o3)s2)cc1", "Potency": "15.8 µM (active)"}
{"smiles": "COc1ccccc1CNS(=O)(=O)c1cc(Br)cc2c1N(C(C)=O)C(C)C2", "note": "(stereo not drawn)", "Potency": "inactive"}
{"smiles": "Cc1ccc(N2NC(=O)/C(=C/C=C/c3ccco3)C2=O)cc1C", "Potency": "79.4 µM (active)"}
{"smiles": "N#Cc1ccc(/C=C2\\CCn3c2nc2cc(C(=O)O)ccc2c3=O)cc1", "Potency": "inactive"}
{"smiles": "COc1ccc(CCNc2ncnc3c2cnn3-c2ccc(C)cc2)cc1", "Potency": "inactive"}
{"smiles": "CCOc1ccc(NC(=O)c2ncoc2-c2ccco2)cc1", "Potency": "inactive"}
{"smiles": "COc1ccc(C2=CC(c3ccccc3Cl)n3nc(-c4ccc(Cl)cc4)nc3N2)cc1", "note": "(stereo not drawn)", "Potency": "inactive"}
{"smiles": "CCCN(CCC)C(=O)C(Cc1ccccc1)NS(=O)(=O)c1ccc2c(c1)c(=O)n(C)c(=O)n2C", "note": "(stereo not drawn)", "Potency": "inactive"}
